Among the data in ChEMBL document CHEMBL1157539, “Thousands of chemical starting points for antimalarial lead identification” (Nature, 2010) are Inhibition values, retold here.

Common to all, as to format: functional
The test system of assay [1] is Plasmodium falciparum. The assay can be described thus: GSK_TCMDC: Inhibition of Plasmodium falciparum 3D7 in whole red blood cells, using parasite LDH activity as an index of growth. Test compounds present at 2uM.
Assay [2] has as its system Plasmodium falciparum. The assay can be described thus: GSK_TCMDC: Inhibition of Plasmodium falciparum Dd2 in whole red blood cells, using parasite LDH activity as an index of growth. Test compounds present at 2uM.
The subject of assay [3] is HepG2. The assay is described as follows: GSK_TCMDC: Percent inhibition of human HepG2 cell line. Test compounds present at 10uM.

With `O=C(/C=C/c1ccc(Cl)c(Cl)c1)NCCCCCCN1CCN(C(=O)Nc2cccc(Cl)c2)CC1`, the Inhibition amounted to 85% in assay [1], 2% in assay [2] and 33% in assay [3].

Consider `CCCCCN1CCN(Cc2cccc(NC(=O)c3ccc(Cl)c(Cl)c3)c2)CC1.O=C(O)C(F)(F)F`, for which the Inhibition in assay [1] worked out at 90%; in assay [2], 33%; in assay [3] it was 24%.

For the compound `CCOc1cc(C(=O)N[C@@H](Cc2ccccc2)[C@H](O)CNCc2cccc(OC)c2)cc(N2CCCCS2(=O)=O)c1.Cl`, the Inhibition in assay [1] came to 97%; in assay [2] it was 94%; in assay [3], 3%.

For the compound `COc1ccc(O)c(C(=O)NCCc2ccc(OC)c(-c3ccc(C(C)(C)C)cc3)c2)c1`, the figures for the Inhibition in assay [1], in assay [2] and in assay [3] were 88%, 91% and 11%, respectively.
